Assay outcomes (PubChem)
An excerpt weighted towards active compounds, which were near 6.9% of everything screened.
Cy5 interf NS3h: Cy5 fluorescence interference, HCV helicase counter-screen | Cy5-dT15 DNA with NS3h; actives lie on both sides; signal over control mean, under 1 quenches | fluorescence interference ratio at 100 µM | hit rate 6% among 16,000 | AID 720488;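 active = compound fluorescence over control fluorescence at most 0.8, a quencher, or at least a set upper limit, an enhancer; inactive = ratio between 0.8 and the set upper limit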
HCV NS3h FP: blocks HCV NS3 helicase binding to DNA; NS3h Cy5-dT15 DNA binding, fluorescence polarization; inhibition, % at 100 µM; hit rate 1.6% among 16,000; AID 687043;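 active = inhibition above the average over every tested compound plus 3 SD, cut at about 40% in these data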
HCV NS3h conf: hepatitis C NS3 helicase inhibition, confirmation; inhibition, % at 100 µM; NS3h binding to Cy5-dT15 DNA, fluorescence polarization; hit rate 20% among 240; AID 720485; shares compounds with HCV NS3h FP;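 active = percent inhibition of 50% or more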
SSB FP counter: counter-screen for HCV NS3 helicase inhibitors: E. coli SSB binding | shares compounds with HCV NS3h FP | E. coli SSB binding Cy5-dT15, fluorescence polarization | inhibition, % at 100 µM | hit rate 40% among 240 | AID 720486;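 active = inhibition of at least 50%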;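 note: displacers lower Cy5 polarization so higher inhibition means more SSB displaced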
Target sequence (P0AGE0 whole entry, looked up): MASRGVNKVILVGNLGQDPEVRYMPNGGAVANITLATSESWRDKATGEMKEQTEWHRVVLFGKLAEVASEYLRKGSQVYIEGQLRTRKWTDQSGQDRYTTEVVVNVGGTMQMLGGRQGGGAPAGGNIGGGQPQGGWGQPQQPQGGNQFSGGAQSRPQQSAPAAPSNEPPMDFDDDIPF
Cy5 SSB fluor CB: Cy5 fluorescence interference in NS3h counter-screen. shares compounds with HCV NS3h FP. Cy5-dT15/E. coli SSB fluorescence interference; actives lie on both sides. fluorescence interference ratio at 100 µM. hit rate 8% among 240. AID 720487;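 active = fluorescence interference ratio at or above 1.2, signal boosting, or at or below 0.8, signal quenching; inactive = ratio between 0.8 and 1.2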;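 note: ratio of compound well signal to mean negative control signal so 1 means no effect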
Cy5 fluor confirm: confirmation counter-screen for HCV NS3 helicase inhibitors: fluorescence interference; shares compounds with HCV NS3h FP; Cy5-dT15 DNA/NS3h fluorescence interference counterscreen; fluorescence interference ratio at 100 µM, hits read low; hit rate 44% among 240; AID 720489;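 active = fluorescence interference ratio at or below 0.8 quencher or at or above a set limitenhancer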;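 note: ratio of compound fluorescence to mean of negative controls so 1 means no interference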
* marks the source's active call; other numbers are inactive results.

Screening CC(=O)Nc1ccc(C(=O)N2CCc3ccccc3C2)cc1 returned Cy5 interf NS3h 1.1 and HCV NS3h FP 0.
`CCc1cc(=O)oc2cc(C)cc(OC(C)=O)c12` gave Cy5 interf NS3h 1.1 and HCV NS3h FP 1.
`CCC(=O)Nc1cccc2c1C(=O)c1ccccc1C2=O` gave Cy5 interf NS3h 1.1 and HCV NS3h FP 11.
CC(=O)c1ccc(NC(=S)NC(=O)/C=C/c2ccccc2)cc1 was read as Cy5 interf NS3h 1.1 and HCV NS3h FP 5.
Screening O=C(COc1ccccc1)Nc1ccc([N+](=O)[O-])cc1 returned Cy5 interf NS3h 1.1 and HCV NS3h FP 5.
For CN(C)CCNC(=O)/C(=N/O)c1ccccn1 the results were Cy5 interf NS3h 1 and HCV NS3h FP 2.
Screening Cc1c(Cl)cccc1-c1ccc(C=O)o1 returned Cy5 interf NS3h 0.97 and HCV NS3h FP 2.
`COc1ccc(Br)cc1C(=O)Nc1cc(Cl)cc(Cl)c1` gave Cy5 interf NS3h 0.96 and HCV NS3h FP -6.
`COc1ccc(N(CC(=O)O)S(C)(=O)=O)cc1` gave Cy5 interf NS3h 1.1 and HCV NS3h FP -12.
Cc1cc(C)c(N2C(=O)NC(=O)/C(=C/c3ccc([N+](=O)[O-])o3)C2=O)c(C)c1 was read as Cy5 interf NS3h 0.92, HCV NS3h FP 52*, HCV NS3h conf 20, SSB FP counter 94*, Cy5 SSB fluor CB 0.94 and Cy5 fluor confirm 0.75*.
`O=C(Nc1ccc(F)c([N+](=O)[O-])c1)c1ccc2ccccc2c1` gave Cy5 interf NS3h 0.73*, HCV NS3h FP 39, HCV NS3h conf 40, SSB FP counter 50*, Cy5 SSB fluor CB 0.7* and Cy5 fluor confirm 0.78*.
Screening CCN(C)c1ccc(C=C2C(=O)NC(=O)NC2=O)cc1 returned Cy5 interf NS3h 1.9*, HCV NS3h FP 92*, HCV NS3h conf 111*, SSB FP counter 95*, Cy5 SSB fluor CB 1.5* and Cy5 fluor confirm 2.2*.
O=c1[nH]c(=O)n(-c2ccc(Br)cc2)c(O)c1C=C1C=CC=N1 was read as Cy5 interf NS3h 0.83 and HCV NS3h FP -2.
`O=C1c2cc(S(=O)(=O)Nc3ccc(F)cc3)ccc2-c2ccc(S(=O)(=O)Nc3ccc(F)cc3)cc21` gave Cy5 interf NS3h 0.89 and HCV NS3h FP 12.
`CC(=O)c1ccc(NC(=O)c2ccc3c(c2)OCCO3)cc1` gave Cy5 interf NS3h 0.97 and HCV NS3h FP -4.
O=[N+]([O-])c1cc2c(cc1CC1CC1(Cl)Cl)OCCO2 (stereo not given) was read as Cy5 interf NS3h 1 and HCV NS3h FP 3.
`Cc1ccc(S(=O)(=O)C(CC(=O)c2ccc(Cl)cc2)c2ccccc2)cc1` (stereo not given) gave Cy5 interf NS3h 0.98 and HCV NS3h FP 2.
Cc1c(C(=O)NCCC(C)C)cccc1[N+](=O)[O-] was read as Cy5 interf NS3h 1.1 and HCV NS3h FP 4.
`Cc1ccc2nc(NC(=O)C3CC(O)CN3C(=O)OC(C)(C)C)sc2c1` (stereo not given) gave Cy5 interf NS3h 0.97 and HCV NS3h FP 5.
For O=C1N=c2ccc([N+](=O)[O-])cc2=C1c1sc(NS(=O)(=O)c2ccccc2)nc1O the results were Cy5 interf NS3h 1, HCV NS3h FP 41*, HCV NS3h conf 15, SSB FP counter 101*, Cy5 SSB fluor CB 0.87 and Cy5 fluor confirm 0.75*.
`CC(C)N=C1NS(=O)(=O)c2cc([N+](=O)[O-])ccc21` gave Cy5 interf NS3h 1 and HCV NS3h FP -4.
Cc1ccc(OCCOc2ccc(Cl)cc2/C=C2/SC(=S)N(C)C2=O)cc1 was read as Cy5 interf NS3h 0.91, HCV NS3h FP 46*, HCV NS3h conf 1, SSB FP counter 10, Cy5 SSB fluor CB 1.1 and Cy5 fluor confirm 0.8*.
Screening Nn1c(Nc2ccccc2)nc2ccccc21 returned Cy5 interf NS3h 1 and HCV NS3h FP -1.
O=Cc1ccc(OCc2ccc([N+](=O)[O-])cc2)cc1 was read as Cy5 interf NS3h 0.59*, HCV NS3h FP 49*, HCV NS3h conf 27, SSB FP counter 19, Cy5 SSB fluor CB 0.92 and Cy5 fluor confirm 0.7*.
